Laboratory results reported in PubChem BioAssay AID1445 (SRMLSC, 2008).
Among all 220,000 compounds or so, about 910 (0.41%) were called active.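 The calls were made as follows: active = primary inhibition above the hit cutoff, then over 50% inhibition at one or more dose response concentrations (cut at about 23% in these data, passing the limit was not always enough); inconclusive = conflicting primary data, or primary hits not chosen for dose response; inactive = low primary inhibition, or under 50% at every dose.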 The full list was thinned out, with actives kept by preference. Measured potencies and affinities stand elsewhere.

Target: Aminopeptidase N (Plasmodium falciparum (isolate 3D7)) (UniProt O96935)
Test: malaria alanyl aminopeptidase activity blockers – biochemical, fluorogenic H-Leu-NHMec substrate, 1536-well (AID 1445);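 also: plate controls were DMSO full reaction for no effect and no enzyme background for full effect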
Details: recombinant M1AAP, H-Leu-NHMec fluorogenic kinetic assay; at 30 µM, active compounds read high unless noted

Aminopeptidase N (Plasmodium falciparum (isolate 3D7)), sequence (O96935 whole entry, looked up): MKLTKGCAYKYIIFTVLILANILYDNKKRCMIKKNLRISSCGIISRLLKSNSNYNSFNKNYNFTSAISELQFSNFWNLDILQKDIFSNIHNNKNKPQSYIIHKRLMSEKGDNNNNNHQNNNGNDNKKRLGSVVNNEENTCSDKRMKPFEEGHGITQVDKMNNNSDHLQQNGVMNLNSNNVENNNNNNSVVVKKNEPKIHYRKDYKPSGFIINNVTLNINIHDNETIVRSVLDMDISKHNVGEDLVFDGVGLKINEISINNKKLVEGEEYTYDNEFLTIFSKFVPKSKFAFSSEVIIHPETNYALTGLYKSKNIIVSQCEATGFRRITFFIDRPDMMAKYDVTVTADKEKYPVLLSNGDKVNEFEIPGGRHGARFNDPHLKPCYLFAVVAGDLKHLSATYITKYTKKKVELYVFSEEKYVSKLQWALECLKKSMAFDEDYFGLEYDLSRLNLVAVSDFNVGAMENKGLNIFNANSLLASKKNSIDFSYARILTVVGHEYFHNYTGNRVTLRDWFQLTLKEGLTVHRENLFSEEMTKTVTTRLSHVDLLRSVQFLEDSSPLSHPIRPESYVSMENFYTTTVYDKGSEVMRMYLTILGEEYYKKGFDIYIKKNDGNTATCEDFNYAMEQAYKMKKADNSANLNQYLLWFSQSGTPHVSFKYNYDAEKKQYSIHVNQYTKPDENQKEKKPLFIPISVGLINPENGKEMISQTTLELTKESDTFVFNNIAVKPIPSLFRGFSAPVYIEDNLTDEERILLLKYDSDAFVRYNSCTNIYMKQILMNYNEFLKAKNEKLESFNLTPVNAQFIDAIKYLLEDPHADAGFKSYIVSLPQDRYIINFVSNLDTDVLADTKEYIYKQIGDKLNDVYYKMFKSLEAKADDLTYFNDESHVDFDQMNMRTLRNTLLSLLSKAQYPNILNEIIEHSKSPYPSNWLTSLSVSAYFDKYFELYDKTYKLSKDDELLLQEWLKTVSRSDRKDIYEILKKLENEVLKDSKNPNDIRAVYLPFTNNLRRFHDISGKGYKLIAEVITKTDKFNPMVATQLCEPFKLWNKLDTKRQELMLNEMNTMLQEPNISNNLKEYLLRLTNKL

inhibition, inactive:
COC(=O)C1=NN(C(=O)c2cccc(Cl)c2)C(O)(C(C)(C)C)C1 (configuration not stated) 33.3%
Cc1ccc2c(c1)NCCO2 9.62%
CC1(C)CC(=O)c2sc(NS(=O)(=O)c3ccc(F)cc3)nc2C1 5.81%
C/C(=N\NC(=O)c1ccc(-c2ccccc2)cc1)C1C(=O)c2ccccc2C1=O -1.49%
Cc1ccc(C(=O)Nc2ccccc2-c2ccccc2)o1 5.46%
CCC(C)NC(=O)C1CCN(S(=O)(=O)c2ccc(OC)cc2)CC1 (configuration not stated) 4.22%
O=C(O)c1cccc(S(=O)(=O)Nc2ccc(O)c(Sc3nc4ccccc4s3)c2)c1 22.2%
Cc1cc(S(=O)(=O)Nc2cccc(Cl)c2)c(C)s1 7.05%
COCC(=O)Nc1cc(C(=O)NCCc2ccccc2)ccc1Cl -6.24%
O=S(=O)(Nc1nc2ccccc2nc1Cl)c1ccccc1 7.23%
O=C(Nc1cccc2oc(=O)ccc12)c1ccc([N+](=O)[O-])cc1[N+](=O)[O-] 8.2%
CCOC(=O)N1CCN(C(=O)CN2C(=O)COc3ccc(C(C)(C)C)cc32)CC1 2.47%
Cc1ccc(N2C(=S)NC3c4ccccc4OC2(C)C3C(=O)N(C)C)cc1 (configuration not stated) 2.84%
CCN(CC)C(=O)C1CCCN(Cc2ccc(OC)c(C)c2)C1 (configuration not stated) -5.17%
O=C(COC(=O)c1ccccc1NC(=O)c1ccco1)NCc1ccc2c(c1)OCO2 -2.79%
CSc1ccc(-c2nnn(CC(=O)NCc3ccccc3)n2)cc1 -1.85%
COc1ccc(CCNC(=O)C(C)Sc2ccccc2)cc1OC (configuration not stated) -0.82%
Oc1ccc(Cl)cc1C=Nc1ccccc1Br 1.39%
Cc1ccc(-c2ccc(C3C(C#N)=C(N)Oc4n[nH]c(C)c43)o2)cc1 (configuration not stated) 12.9%
CCn1c(SCC(=O)Nc2nc3ccccc3s2)nnc1-c1ccc(Br)cc1 4.22%
CC(C)n1cc(/C=C2/SC(=O)N(CC(=O)N3CCCC3)C2=O)c2ccccc21 7.08%
Cc1ccc(CNC(=O)CN(CCc2ccccc2)S(C)(=O)=O)cc1 1.36%
Cc1ccc(/C=N/NC(=O)c2cccs2)cc1[N+](=O)[O-] 5.44%
CCN(CC)CCCOC(=O)c1ccc(OC)cc1O 1.55%
Cc1ccc(NC(=O)c2cc(C(C)(C)C)nn2Cc2ccccc2)cc1 5.05%
O=C(C(=O)N1CCCc2ccccc21)c1cn(CC(=O)N2CCOCC2)c2ccccc12 1.02%
CCC(C)(C)NC(=O)CN(C(=O)CCC(=O)Nc1cc(C)ccn1)c1ccc2c(c1)OCO2 10.3%
Cc1ccc(/C=[N+](/C)[O-])cc1 5.58%
Oc1c(C(c2cccc(F)c2)N2CCN(Cc3ccccc3)CC2)sc2ncnn12 (configuration not stated) 9.71%
O=C(NNC(=O)c1ccccc1Cl)c1ccccc1Cl -3.69%
O=C(N[C@@H](Cc1ccc(O)cc1)C(=O)O)C(c1ccccc1)c1ccccc1 1.32%
CCC(=O)N(Cc1ccco1)C1CC(=O)N(c2ccccc2)C1=O (configuration not stated) 0.67%
COc1ccc(NS(=O)(=O)c2ccc(C)cc2)c([N+](=O)[O-])c1 3.88%
COc1ccc(/C=N/NC(=O)CC(=O)N/N=C/c2ccc(OC)cc2)cc1 5.03%
Cc1cccc(S(=O)(=O)NNC(=O)c2cc(-c3ccc(F)cc3)nc3ccccc23)c1 15.2%
N#Cc1c(NC(=O)CSc2nnc(-c3ccccc3)o2)sc2c1CCCC2 21.3%
CCOc1cc(/C=N/O)ccc1OS(=O)(=O)c1ccc(C)cc1 13.6%
N=c1sccn1CC(=O)Nc1ccc(S(=O)(=O)N2CCOCC2)cc1 -2.17%
CC(=O)Nc1ccccc1C(=O)C(=O)Nc1cccc(C(=O)NCc2ccc(C)cc2)c1 2.5%
c1cncc(Cc2cc3ccccc3[nH]2)c1 4.4%
O=C(CCC1N=C2c3ccccc3N=C(SCc3ccc(Cl)cc3)N2C1=O)NCc1ccco1 (configuration not stated) 11.4%
CC(=O)Nc1scc(C)c1-c1nc2ccccc2s1 2.48%
Cc1ccc(N=Nc2c(C)[nH]n(-c3ccccc3)c2=O)c(C)c1 3.7%
CCN(C(=O)CSc1n[nH]c(-c2cccs2)n1)C1CCS(=O)(=O)C1 (configuration not stated) -0.17%
N#CC(=NCc1cccnc1)C1=C(O)c2ccccc2C1=O -2.18%
Cc1ccc(NC(NC(=O)c2ccccc2[N+](=O)[O-])C(Cl)(Cl)Cl)cc1 (configuration not stated) 7.36%
CCN(CC(=O)Nc1ccccc1OC)C(=O)COc1ccc2ccccc2c1 5.71%
CN1CCN(C(=O)c2cc(Cl)ccc2Cl)CC1 8.9%
S=C(NCCCn1ccnc1)NC1CCCCC1 6.56%
Cc1ccc(S(=O)(=O)c2nc(NCCCn3ccnc3)sc2Cl)cc1 1.08%
COc1ccc(CNC(=S)NC(C)CCc2ccccc2)cc1 (configuration not stated) -0.16%
CC1(NC(=S)NCCCCCCNC(=S)NC2(C)CCS(=O)(=O)C2)CCS(=O)(=O)C1 (configuration not stated) -1.81%
CC(C)C(=O)N1CCC(CN=CC2=C(O)CC(C)(C)CC2=O)CC1 6.11%
CCNC(=O)COc1ccc(/C=N/NC(=O)c2cccnc2)cc1OC 3.71%
O=P(Cc1cc(Br)cc(Br)c1OCCO)(c1ccccc1)c1ccccc1 5.71%
CC(C)Cn1c2c(c(O)c(C(=O)Nc3ncccc3O)c1=O)CCCC2 16.5%
CCOc1ccc(CCNC(=O)Cc2nn[nH]n2)cc1OCC -2.11%
C=CCn1c(CNc2ccccc2)nnc1SCC(=O)N/N=C/c1ccccc1O 30.8%
CCc1c(C)c2ccc(OCC(=O)N(C)C)c(C)c2oc1=O 0.38%
COc1ccc(C=O)cc1CSc1nnc(COc2cccc3cccnc23)o1 3.48%
CCN=C1S/C(=C\c2cc(Br)ccc2OCC(=O)OCC)C(=O)N1CC 3.81%

inhibition, active:
CC(=O)Nc1ccc(-c2ccccc2)s1 25.4%
